Measured values as given in paper PMC11024108.

biological target: Septin-5 (UniProt Q9Z2Q6); assay: cross-link between two proteins; cross-linking mass spectrometry
Sequence (Q9Z2Q6 whole entry): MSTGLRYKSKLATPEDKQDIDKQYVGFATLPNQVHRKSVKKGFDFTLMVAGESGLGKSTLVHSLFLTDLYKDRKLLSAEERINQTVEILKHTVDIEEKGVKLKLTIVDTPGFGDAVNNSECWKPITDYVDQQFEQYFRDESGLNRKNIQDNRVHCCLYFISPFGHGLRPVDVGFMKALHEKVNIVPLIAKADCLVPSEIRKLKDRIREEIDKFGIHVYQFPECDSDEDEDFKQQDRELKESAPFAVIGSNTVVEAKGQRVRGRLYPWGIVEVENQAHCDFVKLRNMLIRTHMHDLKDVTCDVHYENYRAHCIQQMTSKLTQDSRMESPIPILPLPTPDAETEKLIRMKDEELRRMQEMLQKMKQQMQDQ

Listed as a hit, yes:
Septin-8, Q8CHH9
Septin-4, P28661
Septin-6, Q9R1T4
Septin-11, Q8C1B7
